Sfp PPTase inh – qHTS Assay for Inhibitors of Bacillus subtilis Sfp phosphopantetheinyl transferase (PPTase) | Potency, µM, for inactives: largest response in the series, negative = inhibition, usual class: inhibitors | 4'-phosphopantetheinyl transferase ffp (Bacillus subtilis), Q9F4F7 | 3.5% of 310,000 active | AID 1490, 2009 | Biochemical Sfp PPTase activity, qHTS;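 note: the enzyme is Sfp with the accession as filed and its product quenches rhodamine fluorescence; 0% = enzyme reaction without inhibitor and -100% = no enzyme wells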
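Fluorescence-quenching assay: 15 nM Sfp-PPTase preincubated 15 min at room temperature with compound, then 5 uM rhodamine-CoA and 12.5 uM BHQ-2-labelled YbbR peptide added. Fluorescence (ex 525/em 598 nm) read at start and after 30 min; difference gives rate.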
ALDH1A1 inh – qHTS Assay for Inhibitors of Aldehyde Dehydrogenase 1 (ALDH1A1); Aldehyde dehydrogenase 1A1 (Homo sapiens), P00352; Purified ALDH1A1, NADH fluorescence, propionaldehyde substrate; Potency, µM (doses to about 75.3 µM), for inactives: top-dose activity, negative = inhibition, hits mostly inhibitors; 7.3% of 220,000 active; AID 1030, 2008; active = well fitted inhibition curve with a large enough effect, not every such curve was filed as active; inconclusive = small, poorly fitted or top-dose-only effect, or another doubt; inactive = no such curve, though single readings can be large or run the other way;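 note: plate controls were no enzyme wells and a reference inhibitor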
VP16 counter – VP16 counterscreen qHTS for inhibitors of ROR gamma transcriptional activity; Potency, µM (top dose mostly 53.6 µM), for the others: top-dose activity, negative = inhibition, usual class: inhibitors; Drosophila S2 Gal4-VP16 UAS-luciferase, luminescence, 20 h; 3.5% of 310,000 active;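 note: Gal4-VP16 expression switched on by copper sulfate through the metallothionein promoter; nearly all actives have a fitted effect of over 50% in size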
RORg inh – qHTS for inhibitors of ROR gamma transcriptional activity | Potency, µM (top dose mostly 53.6 µM), for inactives: top-dose activity change, negative = inhibition, actives largely listed as inhibitors | 5.4% of 310,000 active | Drosophila S2 Gal4-RORgamma UAS-luciferase reporter, 20 h | Nuclear receptor ROR-gamma (Mus musculus), P51450; note: nearly all actives have a fitted effect of over 60% in size
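In this cell-based reporter format, copper sulfate (700 uM final) drives Gal4–ROR gamma fusion expression from a metallothionein promoter in Drosophila Schneider cells; compounds preincubated 1 hr, reporter read after 20 hr at ambient temperature.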
PLK1 PBD block – qHTS for Inhibitors of PLK1-PDB (polo-like kinase 1 - polo-box domain): Primary Screen; Potency, µM, without a hit: max response, negative = inhibition, hits mostly inhibitors; Plk1 PBD binding of FITC phosphopeptide, fluorescence polarization; AID 720504, 2013; Serine/threonine-protein kinase PLK1 (Homo sapiens), P53350; 2.8% of 360,000 active; note: series mostly up to about 57 µM; nearly all actives have a fitted effect of over 65% in size
Target sequence (P53350 whole entry, looked up, the tested form may be a part): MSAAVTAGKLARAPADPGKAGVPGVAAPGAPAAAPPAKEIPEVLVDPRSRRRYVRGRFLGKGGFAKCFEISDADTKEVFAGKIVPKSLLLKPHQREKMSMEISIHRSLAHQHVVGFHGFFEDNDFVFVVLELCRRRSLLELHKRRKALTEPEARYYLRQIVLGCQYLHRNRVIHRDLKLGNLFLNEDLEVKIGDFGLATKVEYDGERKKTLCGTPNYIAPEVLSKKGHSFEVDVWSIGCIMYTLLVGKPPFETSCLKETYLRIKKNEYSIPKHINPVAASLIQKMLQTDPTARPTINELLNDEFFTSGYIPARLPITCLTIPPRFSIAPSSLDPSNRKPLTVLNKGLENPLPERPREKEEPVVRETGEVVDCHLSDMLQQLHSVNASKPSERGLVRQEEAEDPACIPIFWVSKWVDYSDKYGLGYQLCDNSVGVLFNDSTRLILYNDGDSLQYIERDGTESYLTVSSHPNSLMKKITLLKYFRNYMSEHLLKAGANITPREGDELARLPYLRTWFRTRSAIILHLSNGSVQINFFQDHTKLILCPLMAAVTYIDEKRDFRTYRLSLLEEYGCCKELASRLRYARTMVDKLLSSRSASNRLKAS
Active calls of the source: *; ! = not confirmed by another sample; [ ] = another dose, or the depositor's remark. A selection: hits, their analogues and other compounds. The true share with any hit is near 12%. Unless noted, calls come from the whole dose curve; as a rule, active = well fitted curve in the direction sought with a large enough effect; inconclusive = small, poorly fitted or top-dose-only effect, or another doubt; inactive = no such curve, though single readings can be large; an effect the other way counts as inactive or inconclusive. Unless noted, % is set by controls: 0 for no effect and ±100 for the full control effect; potency is the fitted concentration of half-maximal effect.

`CC(C)(C)c1ccc(-c2noc(CCC(=O)NCc3ccco3)n2)cc1` gave Sfp PPTase inh 13%, ALDH1A1 inh -14%, VP16 counter 4µM*, RORg inh 0.32µM* and PLK1 PBD block -14%.
NC(=O)NC(CC(=O)OCC(=O)Nc1nnc(-c2ccccc2)o1)c1ccc(Cl)cc1 (centres undefined) was read as PLK1 PBD block -11%.
O=C(c1ccc(S(=O)(=O)N2CCOCC2)cc1)N(c1cccc(Cl)c1)C1C=CS(=O)(=O)C1 (centres undefined) was read as Sfp PPTase inh 16%, ALDH1A1 inh -2%, VP16 counter -14%, RORg inh 4% and PLK1 PBD block inconclusive.
Screening CCOC(=O)c1cc2c(=O)n3ccccc3nc2n(Cc2ccco2)c1=NC(=O)c1cccnc1 returned Sfp PPTase inh 35µM*, ALDH1A1 inh 3%, VP16 counter -2%, RORg inh 1% and PLK1 PBD block -16%.
COC(=O)c1cn(-c2ccccc2)nc1-c1ccncc1 was read as Sfp PPTase inh 17%, ALDH1A1 inh inconclusive, VP16 counter 3%, RORg inh -28% and PLK1 PBD block 0%.
Screening COc1ccc(C=CC(=O)c2cc(O)ccc2O)cc1 returned PLK1 PBD block -2%.
O=C(NC1CCSc2ccccc21)c1ccc(F)c(S(=O)(=O)N2CCOCC2)c1 (centres undefined) was read as Sfp PPTase inh 50µM*, VP16 counter -1%, RORg inh -17% and PLK1 PBD block 6%.
`CC1(C)CCC[C@]2(C)C3CC(=O)O[C@@]3(C)CC[C@H]12` (some centres undefined) gave Sfp PPTase inh 7%, ALDH1A1 inh 20µM*, VP16 counter -5% and RORg inh -5%.
Screening O=C(O)c1cc(-c2ccc3ccccc3n2)nc2ccccc12 returned Sfp PPTase inh 9%, VP16 counter 11µM*, RORg inh 5µM* and PLK1 PBD block -6%.
For O=C(COC(=O)/C=C/c1ccc([N+](=O)[O-])cc1)NCC1CCCCC1 the results were PLK1 PBD block -2%.
Screening CCOC(=O)Cn1ccc(NC(=O)c2ccc3c(c2)OCO3)n1 returned Sfp PPTase inh 13%, VP16 counter -1%, RORg inh 2% and PLK1 PBD block 8%.
For COc1cccc(-c2cc(=O)c3cc(O)ccc3o2)c1 the results were Sfp PPTase inh 14%, ALDH1A1 inh -1%, VP16 counter inconclusive and RORg inh -36%.
Screening CCC(=O)NC(=S)Nc1cccc(Cl)c1N1CCCC1 returned Sfp PPTase inh -3%, ALDH1A1 inh inconclusive, VP16 counter inconclusive, RORg inh 1.1µM* and PLK1 PBD block -9%.
COc1cccc(Cn2c(=O)c(-c3ccccc3)nc3cnc(N4CCNCC4)nc32)c1 was read as Sfp PPTase inh -7%, ALDH1A1 inh inconclusive, VP16 counter 7% and RORg inh -16%.
For COc1ccc(C2(CNC(=O)c3cccc([N+](=O)[O-])c3)CCOCC2)cc1OC the results were Sfp PPTase inh 2%, ALDH1A1 inh 6%, VP16 counter -3%, RORg inh -7% and PLK1 PBD block 15µM*.
`CCOC(=O)c1cccc(NC(=S)NC(=O)c2cccnc2)c1` gave Sfp PPTase inh 5%, VP16 counter inconclusive, RORg inh 13µM* and PLK1 PBD block 0%.
Cc1cc(-c2n[nH]c(=S)n2Cc2ccco2)nn1C was read as Sfp PPTase inh -7%, ALDH1A1 inh -12%, VP16 counter -26%, RORg inh inconclusive and PLK1 PBD block 0%.
O=C(CN1CCOCC1)Nc1c2c(nc3ccccc13)N(Cc1ccccc1)CC2 was read as Sfp PPTase inh 3%, ALDH1A1 inh inconclusive, VP16 counter 2%[0.365 µM], RORg inh 19% and PLK1 PBD block -7%.
For CCOC(=O)C1=C(N)Oc2c(c(=O)[nH]c3ccccc23)C1c1ccccc1 (centres undefined) the results were Sfp PPTase inh 20µM*, ALDH1A1 inh 10%, VP16 counter 5%, RORg inh -4% and PLK1 PBD block -6%.
`CCc1ccc(-c2nc(NC(=S)NC(=O)c3cccs3)sc2C)cc1` gave Sfp PPTase inh 0%, ALDH1A1 inh inconclusive, VP16 counter 3.2µM*, RORg inh inconclusive and PLK1 PBD block -1%.
`O=[N+]([O-])c1ccc(CSCc2ccc(Cl)cc2)cc1` gave ALDH1A1 inh -2%[13.5 µM].
`COC(=O)[C@@H](NC(=O)N1CCc2nc(COc3ccccc3)c3c(c2C1)CO[C@@H](C)C3)C(C)C` gave Sfp PPTase inh 7% and ALDH1A1 inh 5%[13.5 µM].
Screening Cc1ccc(NC(=S)NNC(=O)c2c(Cl)c(C)nn2C)cc1 returned Sfp PPTase inh 31%, ALDH1A1 inh inconclusive, VP16 counter inconclusive, RORg inh 4µM* and PLK1 PBD block -20%.
`Cc1cc(C)c(C(=O)c2ccccc2C(=O)O)c(C)c1` gave PLK1 PBD block -11%.
`O=C(NCCSc1ccccc1)c1cncc(Br)c1` gave Sfp PPTase inh 3%, ALDH1A1 inh 25µM*, VP16 counter -4%, RORg inh 20% and PLK1 PBD block -19%.
O=C1N[C@H](Cc2ccccc2)C(=O)N1Cc1cccc2ccccc12 was read as Sfp PPTase inh -13%, ALDH1A1 inh 6%, VP16 counter 0% and RORg inh 13%.
For O=c1[nH]c(CSc2nnc(COc3ccccc3)n2-c2ccccc2)nc2ccccc12 the results were Sfp PPTase inh inconclusive, ALDH1A1 inh 18µM*, VP16 counter inconclusive, RORg inh 13µM* and PLK1 PBD block inconclusive.
Screening CC1=C(C(=O)OCc2ccccc2)C(c2ccc([N+](=O)[O-])cc2)NC(=O)N1CCCCCC(=O)O (centres undefined) returned Sfp PPTase inh 45µM*!, ALDH1A1 inh -12%, VP16 counter 18%, RORg inh 10µM* and PLK1 PBD block -3%.
`C[C@@H]1CN([C@@H](C)CO)C(=O)CCCn2nncc2CO[C@@H]1CN(C)S(=O)(=O)c1ccc(Oc2ccccc2)nc1` gave PLK1 PBD block -13%.

Screening results (PubChem)
